ATXN2 expr inh: inhibitors of ATXN2 expression. HEK-293 ATXN2-luciferase reporter, luminescence, 24 h. Potency, µM (top dose mostly 57 µM), for inactives: at the highest dose activity change, negative = inhibition, hits mostly inhibitors. 360,000 compounds, 0.72% hits. AID 1745845; also: potency is read from the fitted curve at half-maximal effect; % is scaled to controls: 0 for no effect and ±100 for the full control effect; nearly all actives have a fitted effect of over 55% in size
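ATXN2-luciferase reporter cells (luciferase flanked by upstream and downstream ATXN2 gene portions) were treated 24 h at 37 °C with compounds at up to 57 uM. SteadyGlo luminescence gave expression; GF-AFC fluorescence gave viability.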
HepG2 viability: HepG2 cytotoxicity, counter-screen for TGF-b inhibitors. Potency, µM (top dose mostly 46.1 µM), for inactives: at the top dose activity change, negative = cytotoxicity, most hits filed as cytotoxic. 410,000 compounds, 0.76% hits. AID 588856. HepG2 CAGA-GFP viability, ATP luminescence, 18 h; also: potency is read from the fitted curve at half-maximal effect
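HepG2 CAGA-GFP cells (1000/well, DMEM with 1% FBS) received compound, then TGF-beta at 500 pg/mL final, and were incubated 18 hours at 37 degrees C. Viability was read by CellTiter-Glo luminescence. Media-only wells were set as complete cell-killing and DMSO as no toxicity.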
D3 antag: antagonists of human D3 dopamine receptor; P35462; D3R cells, DiscoveRx beta-arrestin luminescence, antagonist mode; hits give low values; max response, negative = inhibition, %; 360,000 compounds, 2.5% hits; AID 652054; in the data active = max response below about -50%; inconclusive = no clear call, values can overlap the other calls; also: % is scaled to controls: 0 for no effect and ±100 for the full control effect
Target sequence (P35462 whole entry, looked up): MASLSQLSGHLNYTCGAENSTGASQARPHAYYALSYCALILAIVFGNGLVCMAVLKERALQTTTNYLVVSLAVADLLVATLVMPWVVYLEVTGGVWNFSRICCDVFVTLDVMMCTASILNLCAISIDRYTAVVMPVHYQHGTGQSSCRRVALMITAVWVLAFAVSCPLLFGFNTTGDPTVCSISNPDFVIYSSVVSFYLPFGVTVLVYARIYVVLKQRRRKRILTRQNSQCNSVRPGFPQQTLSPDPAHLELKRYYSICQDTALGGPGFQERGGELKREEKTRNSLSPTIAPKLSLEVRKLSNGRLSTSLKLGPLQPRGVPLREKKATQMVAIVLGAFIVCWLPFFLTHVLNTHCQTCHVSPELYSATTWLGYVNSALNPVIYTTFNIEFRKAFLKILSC
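Cells plated overnight at 1500 cells/well, then exposed to library compounds with dopamine controls for 90 minutes at 37 degrees C. DiscoveRx reagent added for 30–60 minutes at room temperature; luminescence read, quantitative HTS format.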
ATXN viability: viability counter-screen for ATXN expression inhibitors | S2 cells (HEK-293 line with an ATXN2-luciferase reporter) viability, CellTiter-Fluor protease fluorescence, 24 h | Potency, µM (series often up to 56.7 µM), most hits filed as cytotoxic | 400,000 compounds, 0.49% hits | AID 651635; also: potency is read from the fitted curve at half-maximal effect; nearly all actives have a fitted effect of over 40% in size
DRD3 agonist: agonists of human D3 dopamine receptor; D3R DiscoveRx beta-arrestin cells, luminescence, 90 min; max activation, %; 410,000 compounds, 0.58% hits; AID 652048; in the data active = max activation above about 30%; also: 0% is about no effect
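Agonist mode: compounds and dopamine controls were applied to plated cells for 90 min at 37 degrees C after an overnight attachment at 1500 cells/well. Luminescent read-out followed 30 - 60 minutes at room temperature with DiscoveRx detection reagent.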
TGFb SMAD3 inh: blocks TGF-b signaling. HepG2 CAGA-GFP TGF-b/SMAD3 reporter, GFP fluorescence, 18 h; TGF-beta stimulated, 500 pg/mL final. Potency, µM (highest dose often 46.1 µM), for inactives: at the top dose activity, negative = inhibition, hits mostly inhibitors. 410,000 compounds, 1.2% hits. AID 588855; also: potency is read from the fitted curve at half-maximal effect; % is scaled to controls: 0 for no effect and ±100 for the full control effect; nearly all actives have a fitted effect of over 65% in size
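Per well, imaged GFP fluorescence of HEPG2 CAGA-GFP cells gives the signal; cells get compound, then TGF-beta (500 pg/mL final), 18 h at 37 degrees C; %Activity versus -TGF-beta and +DMSO controls.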
* = called active by the depositor; i = inactive; ? = inconclusive; · = not tested or not shown. An excerpt weighted towards active compounds, which were near 4.8% of everything screened. Unless noted, calls follow the shape of the dose curve; as a rule, active = well fitted curve in the direction sought with a large enough effect; inconclusive = small, poorly fitted or top-dose-only effect, or another doubt; inactive = no such curve, though single readings can be large; an effect the other way counts as inactive or inconclusive.

SMILES	ATXN2 expr inh	HepG2 viability	D3 antag	ATXN viability	DRD3 agonist	TGFb SMAD3 inh
Cc1ccc(CN2CCC(CO)(CC3CCCCO3)CC2)o1 (stereo not given)	-12%	-5%	-63*	?	-13	?
O=C(Nc1nnc(CC2=CCCCC2)s1)Nc1ccccc1F	13%	-63%	5	i	4	-18%
O=C(c1ccccc1)C(CN1CCCCC1)c1ccccc1 (stereo not given)	20µM*	-94%	-77*	32µM*	-32	?
COC(=O)c1ccc(C2NC(c3ccc4c(c3)OCO4)=CC(c3ccccc3O)N2)cc1 (stereo not given)	·	-49%	·	·	·	11µM*
O=c1ccc2ccccc2c2ccccc12	5µM*	-61%	-79*	?	-11	13µM*
CCCCC(CC)C(=O)Oc1ccc(O)c(C(C)(C)C)c1 (stereo not given)	-34%	-95%	9	?	-6	14µM*
CC(C)(C)C1CCc2oc3ccc(NS(=O)(=O)c4ccc(C(=O)O)cc4)cc3c2C1 (stereo not given)	·	-121%	·	·	6	22µM*
O=C1/C(=C/c2ccccc2)SC(=S)N1C1CCS(=O)(=O)C1 (stereo not given)	-25%	-36%	0	i	-14	-29%
COc1ccc(NS(=O)(=O)c2ccc3oc(Nc4ccc5c(c4)OCCO5)nc3c2)cc1	30%	-23%	-56*	i	5	?
Cc1ccc(S(=O)(=O)Nc2ccc(NC(=O)CN3CCCCC3)cc2)cc1	3%	0%	-60*	i	-10	-1%
C#CCOc1c(Cl)cc(/C=N/NC(N)=S)cc1OCC	-19%	16%	1	i	6	0%
COc1ccc(C(=O)Nc2ccc3c(c2)N(C2CCCC2)C(=O)c2ccccc2S3)cc1OC	95%	-4%	·	?	-9	21%
COc1ccc(C(=O)N=c2nc(-c3ccccc3)n(-c3ccccc3)s2)cc1	·	-14%	·	·	·	-1%
Cc1nc2c(C#N)cnn2c2c1CCN2CC1CCCO1 (stereo not given)	0%	6%	1	i	43*	5%
O=C(NC1CCCC1)c1ccc(CSc2nc3cccnc3n2Cc2ccccc2F)cc1	?	-36%	·	?	-6	?
CC(C)CCC(CCNCc1ccccn1)c1ccc(Cl)cc1 (stereo not given)	-37%	20µM*	-4	i	-20	0%
Cc1nn(-c2ccc(C(=O)NCC(c3ccco3)N3CCCC3)cc2)c(C)c1Cl (stereo not given)	-12%	-28%	-7	?	57*	-8%
COc1cc(N)c(N)cc1OC	·	7%	·	·	·	-10%
Cc1sc2ccccc2c1CNC[C@H]1O[C@@H](n2ccc(N)nc2=O)[C@H](O)[C@@H]1O	6%	-5%	11	i	0	-19%
COc1cc(-c2nc(-c3ccccc3)c(-c3ccc(Br)cc3)[nH]2)cc(OC)c1O	?	-70%	·	?	-8	13µM*
Cc1ccc(C(C)C)c(OCC(O)CN(C)Cc2ccccc2)c1 (stereo not given)	-36%	-154%	13	?	-7	16µM*
COc1ccc(O)c(/C=N/Nc2nc(Nc3ccccc3)nc(-n3nc(C)cc3C)n2)c1	?	-48%	-117*	?	-39	?
Cc1ccc(C(C)C)cc1OCC(=O)NC1CCCCCCC1	-30%	-31%	-15	i	-5	?
Cn1nnnc1Sc1ncnc2scc(-c3ccc(Br)cc3)c12	16µM*	16µM*	·	13µM*	·	?
CC(=NNC(=O)c1ccncc1)c1ccccc1O	?	-13%	-23	i	-25	0%
SMILES	ATXN2 expr inh	HepG2 viability	D3 antag	ATXN viability	DRD3 agonist	TGFb SMAD3 inh
CCOC(=O)C1CCCN(C(=O)C2CCN(Cc3nc(-c4ccc(Cl)cc4)oc3C)CC2)C1 (stereo not given)	·	-35%	-28	i	-16	?
O=C(CSc1c2c(nc3cc(Cl)ccc13)CCCC2)NCCN1CCOCC1	-21%	-11%	-17	i	-2	-8%
Cc1nc2ccccn2c1C(=O)/C=C/c1ccc(F)cc1	29%	-13%	-23	i	-4	?
Cc1oc(-c2ccc(Cl)cc2)nc1CN1CCC(C(=O)NCc2ccco2)CC1	-5%	-39%	-6	i	-22	7%
CCOc1cc(N2CCOCC2)c(OCC)cc1NC(=O)c1cccc(N(C)C)c1	-20%	-4%	16	i	6	36%
CCN1C(=O)CS/C1=N\S(=O)(=O)c1ccc(Cl)cc1	-16%	16%	5	i	2	34%
Cc1cccc2sc(N(Cc3cccnc3)C(=O)Cc3ccccc3)nc12	·	-21%	·	·	-17	13µM*
O=C(CO)[C@@H](O)[C@H](O)[C@H](O)CO	·	·	·	i	6	·
COc1ccc(C(=O)NC2CC3CCCC(C2)N3Cc2ccccc2)cc1 (stereo not given)	-20%	3%	-108*	i	-21	20%
O=c1/c(=C\c2ccc(O)cc2)sc2n1C(c1ccccc1)C(c1ccccc1)=NN=2 (stereo not given)	-12%	12%	-59*	i	-28	1%
COc1cc2c(-c3ccccc3)c(C)oc2cc1/C=N/NC(N)=S	·	6.3µM*	0	i	1	?
O=C1CCCc2c(O)cccc21	57%	·	·	i	·	·
Cc1ccc(C)c(N2CCN(CC(=O)Nc3ccc([N+](=O)[O-])cc3C(=O)Nc3ccccc3F)CC2)c1	1%	-3%	17	i	50*	-14%
Cc1ccc(C(C)C)cc1OCCOCCN1CCCC1	-14%	-21%	-66*	i	-1	15%
CCCCN(Cc1ccccc1)C(=O)c1oc(=O)c2ccccc2c1-c1ccc(C)cc1	-2%	-27%	·	i	3	?
CCOC(=O)[C@@H]1[C@H]2COc3ccc(Br)cc3[C@H]2N2C(=O)N(c3ccc(OC)cc3)C(=O)[C@]12C	-7%	-1%	-62*	i	-14	-1%
C#CCN1C=CC(=O)[C@@H](OC(=O)Nc2ccccc2Br)[C@H]1c1ccccc1Br	-5%	-33%	12	i	-4	?

Screening data from PubChem BioAssay.
